# Assay outcomes (PubChem BioAssay)
# An excerpt weighted towards active compounds, which were near 2.9% of everything screened.
# Rtt109 Vps75: C. albicans Rtt109 histone acetyltransferase inhibition; purified Rtt109/Vps75, ThioGlo CoA-SH fluorescence, 4 h; 0.16% of 330,000 active; Q5AAJ8; inhibition, % at 34.9 µM; AID 540336;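 active = inhibition of at least 50% in every replicate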
# ABHD5-PLIN5 inh: ABHD5-PLIN5 protein interaction inhibition; inhibition, % at 4 µM; 0.78% of 360,000 active; Q00G26+Q8WTS1; Split G. princeps luciferase complementation, luminescence, 4 h;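 active = inhibition above the mean inhibition across every tested compound plus 3 SD, cut at about 22% in these data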;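 note: 0% = DMSO only wells and the 100% control is not disclosed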
# Myeloid diff 2: promotes myeloid progenitor differentiation; ER-HoxA9 myeloid progenitors, lysozyme-GFP differentiation, flow cytometry; calls only at 10 µM; 1% of 360,000 active;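 active = normalized GFP-positive differentiation at or above the plate's own cutoff, the solvent-only control mean plus 3 SD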;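 note: cells exposed to compound for four days before flow analysis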
# DAGLB inhibitor: blocks human DAGLB lipase activity; Q8NCG7; HEK293T DAGLB membrane lysate, EnzChek fluorogenic substrate; inhibition, % at 5.17 µM; 0.059% of 340,000 active; AID 504411; in the data active = inhibition above about 34%;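 note: 0% = enzyme with vehicle and 100% = wells lacking enzyme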
# Cardio protect: protects H9c2 cardiomyocytes from peroxide injury; 0.63% of 360,000 active; protection from H2O2 cell death, % at 20 µM; H2O2 injury protection, ATPLite, 2 h;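 active = compounds giving at least 50% protection of heart cells from peroxide-induced death in the single-dose screen, raw or plate-pattern-corrected value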;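 note: 0% = DMSO wells with peroxide and 100% = DMSO wells without peroxide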
# sPLA2-III inh: Inhibits HGIII-sPLA2 liposome hydrolysis, primary screen; 0.56% of 370,000 active; Q9NZ20; inhibition, % at 12.2 µM; AID 743126; QFRET BODIPY PC-A2 liposome hydrolysis, fluorescence;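 active = inhibition above mean plus 3 SD of compounds lying within the high and low control bounds, cut at about 19% in these data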;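 note: 0% = median of test compound wells and 100% = no enzyme DMSO wells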
# Target sequence (Q9NZ20 whole entry, looked up): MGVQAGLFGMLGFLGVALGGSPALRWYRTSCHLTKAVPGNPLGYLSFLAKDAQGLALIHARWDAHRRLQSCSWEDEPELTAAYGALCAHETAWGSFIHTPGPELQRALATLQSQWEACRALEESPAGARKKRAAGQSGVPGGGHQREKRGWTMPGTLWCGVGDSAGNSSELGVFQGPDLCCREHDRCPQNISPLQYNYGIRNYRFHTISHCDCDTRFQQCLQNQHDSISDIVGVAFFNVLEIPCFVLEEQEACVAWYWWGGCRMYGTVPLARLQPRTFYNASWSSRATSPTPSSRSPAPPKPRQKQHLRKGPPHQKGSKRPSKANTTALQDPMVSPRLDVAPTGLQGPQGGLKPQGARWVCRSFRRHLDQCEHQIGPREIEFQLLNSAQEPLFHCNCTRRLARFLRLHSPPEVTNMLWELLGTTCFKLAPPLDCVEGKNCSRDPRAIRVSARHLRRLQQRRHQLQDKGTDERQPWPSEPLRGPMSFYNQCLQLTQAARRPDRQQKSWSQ
# Myeloid diff: myeloid differentiation induction. 2% of 2,300 active. ER-HoxA9 myeloid progenitors, GFP/Mac1 double-positive flow. shares compounds with Myeloid diff 2. calls only;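 active = share of green or green-and-red cells above 9 and 9% in run 1 or 4 and 3% in run 2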
# GFP autofluor: counter-screen for myeloid differentiation promoters: compound fluorescence; shares compounds with Myeloid diff 2; ER-HoxA9 myeloid progenitors, no estrogen, GFP autofluorescence flow cytometry; vehicle wells 0%, positive control 100%; fluorescence response, % (concentration not given with the values); 7.4% of 2,300 active; AID 651707;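 active = over 5% cells positive for green fluorescent reporter, or over 2% positive for both it and APC stain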;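 note: range taken on the double positive population between DMSO and positive control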
# The depositor's hits bear a star; i = inactive; ? = inconclusive; · = no result given; + = active, no number.
SMILES,Rtt109 Vps75,ABHD5-PLIN5 inh,Myeloid diff 2,DAGLB inhibitor,Cardio protect,sPLA2-III inh,Myeloid diff,GFP autofluor
O=C(NNC1=Nc2cccc3cccc1c23)c1ccc(Br)cc1,-6,-4,+,·,-10,12,i,12*
Cn1c(Cc2ccccc2)nnc1SCC(=O)Nc1ccccc1N1CCOCC1,-8,-1,i,1,10,1,i,0
CC(=O)c1c(N2CCOCC2)nc(=S)n(-c2ccc([N+](=O)[O-])cc2)c1C,3,2,i,3,0,-2,i,1
CC(=O)c1sc(NC(=O)CCS(=O)(=O)c2ccc(C)cc2)nc1C,4,4,i,1,0,3,i,0
COc1ccc(NS(=O)(=O)c2cccc(C(=O)NNC(=O)COc3ccccc3)c2)cc1,3,-9,+,1,3,-30,i,0
CCc1ccc(NC(=O)c2ccc3c(=O)n4c(nc3c2)CCCCC4)cc1,2,-4,i,-2,-4,1,·,·
CCOC(=O)C1=CC[C@@H](c2ccccc2)N(S(=O)(=O)c2ccc(C)cc2)[C@H]1C,·,1,i,·,-8,1,·,·
Cc1cc(C)nc(N2CCN(C(=O)c3ccc(S(=O)(=O)N4CCCCCC4)cc3)CC2)n1,6,-6,i,0,-1,7,·,·
CCOc1ccc(NC(=S)N2c3ccccc3CC2C)cc1 (stereo unspecified),3,-11,i,0,-12,13,i,0
O=C(NNC(=O)C1CCN(S(=O)(=O)c2ccccc2)CC1)c1ccccc1O,9,7,i,1,31,5,·,·
Cc1cc(C)n2c(NC3CCCC3)c(-c3cc4ccccc4o3)nc2n1,·,-7,i,·,·,1,i,2
C=CCC1(CC=C)CCCN1C(=O)CC1C(=O)NCCN1Cc1cccc(OC)c1 (stereo unspecified),3,-5,i,-2,9,-7,·,·
CCCCCCCSc1nnc(-c2ccccc2N)c(=O)[nH]1,-1,2,i,11,-7,2,·,·
Cc1[nH]n(-c2ccccc2)c(=O)c1/C=N/NC(=O)c1cccc([N+](=O)[O-])c1,3,-2,?,3,8,1,·,·
CCOC(=O)CC(NC(=O)c1cccs1)c1ccc(OCC)cc1 (stereo unspecified),-2,-2,i,1,2,1,·,·
CC[n+]1c(/C=C/N(C)c2ccccc2)oc2ccccc21,2,-2,?,-1,-6,-4,·,·
O=C(CN1CCCC1)Nc1nc(-c2ccc(Cl)cc2)cs1,·,-2,i,·,6,·,·,·
O=C(O)c1ccc(Nc2ccc([N+](=O)[O-])c3nonc23)cc1,17,10,i,8,0,0,·,·
CCOc1ccccc1Nc1nc2ccc(C)cc2n2cnnc12,7,5,+,-2,3,2,+,0
CCCC1CCC2(CC1)CCC2OC(=S)Nc1ccccc1Br (stereo unspecified),·,·,·,·,·,0,·,·
COc1ccccc1CC1(C)NC(=O)N(CC(=O)N2CC(C)OC(C)C2)C1=O (stereo unspecified),-2,-1,i,-1,-1,-3,i,0
CCc1nn(CC(=O)NCCCN(C)C2CCCCC2)c(=O)c2cc3occc3n12,4,-2,i,1,0,·,·,·
CN(C)c1ccc(NC(=O)CN2CCN(CC(=O)Nc3ccc(F)cc3)CC2)cc1,-1,-3,i,1,-6,4,·,·
O=C(Nn1cnnc1)c1cc([N+](=O)[O-])cc([N+](=O)[O-])c1,-2,0,i,0,4,-2,·,·
O=C(NCC1CC1)c1ccc2sc([C@H]3C[C@H](O)[C@@H](CO)O3)nc2c1,·,-1,i,·,6,12,·,·
N#Cc1c(NC(=O)CCn2cnc3ccccc3c2=O)oc(-c2ccccc2)c1-c1ccccc1,7,-1,i,-4,-6,-47,i,0
C/C(=N\NC(=O)CNc1ccc(F)cc1)c1cc2ccccc2o1,10,-2,+,0,-2,-2,i,0
